# Reference: PubChem BioAssay
# “And” between values parts separate entries of the source, which are not always exact repeats. Equal values may be shown once. The source made the active and inactive calls.
# Key:
# [1] = tested on: PRMT1 (protein arginine N-methyltransferase 1); experiment: PRMT1 binders on small-molecule microarrays, primary screen, biochemical, small-molecule microarray, 635 nm fluorescence (AID 1088); conditions: small-molecule microarray binding, higher = more signal;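 note: binding of Prmt1 protein to compounds spotted on small-molecule microarray slides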
# [2] = yeast growth modulation, basal conditions, primary screen, YJM789 clinical isolate, OD600, 24 h (AID 1089);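 note: growth of clinical yeast isolate S. cerevisiae YJM 789 seeded 1000 cells per well; test concentration not given here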; conditions: S. cerevisiae YJM789 growth, higher = more signal, called active from +8 up or from −8 down
# [3] = fission yeast growth modulation, primary screen, strain 972, OD600, 24 h, no modulator (AID 1090);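 note: basal condition with compound alone and no growth modifier present; test concentration not given here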; conditions: S. pombe 972 growth, higher = more signal, called active from +8 up or from −8 down
# [4] = S. cerevisiae growth modulation with rapamycin, primary screen, strain BY4716, OD600, 96 h (AID 1091); conditions: higher = more signal, called active from +8 up or from −8 down; note: test concentration not given here
# [5] = target: Torsin-1A-interacting protein 2 (Homo sapiens) (UniProt Q8NFQ8); experiment: LULL1 binders on small-molecule microarray, primary screen, cell lysate, human LULL1 lysate, 635/667 nm fluorescence (AID 1092); conditions: hLULL1 lysate binding, 635 nm fluorescence, higher = more signal;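 note: probe is lysate of COS7 cells overexpressing human LULL1; score merges per-feature 667 nm fluorescence with signal-to-noise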
# [6] = E. coli growth modulation, two-sided OD650, primary screen, E. coli filamentation project, strain DRC41, 24 h (AID 1093); conditions: OD650, 24 h, higher = more signal, called active from +8 up or from −8 down;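 note: MC1000 strain lacking acrAB efflux and sulA so SOS filamentation is blocked; test concentration not given here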
# [7] = small-molecule microarray binders of probe aLefty2, primary screen, biochemical, biotinylated probe, 635/667 nm fluorescence (AID 1094); conditions: higher = more signal;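 note: score merges spot fluorescence near 667 nm with spot signal-to-noise ratio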
# [8] = tested on: Noggin (protein binding on small-molecule microarray); experiment: Noggin binders on small-molecule microarray, primary screen, biochemical, 635/667 nm fluorescence (AID 1095); conditions: 635 nm fluorescence, higher = more signal;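 note: score merges 667 nm feature fluorescence with signal to noise over triplicate slides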
# [9] = target: Neurogenic locus notch homolog protein 3 (Homo sapiens) (UniProt Q9UM47); experiment: NOTCH3 binders on small-molecule microarray, primary screen, biochemical, 635/667 nm fluorescence (AID 1096); conditions: NOTCH3 binding, 635 nm fluorescence, higher = more signal
# [10] = small-molecule microarray binders of probe aEGFR, primary screen, biochemical, biotinylated probe, 635/667 nm fluorescence (AID 1097); conditions: higher = more signal;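 note: probe is a biotinylated anti-EGFR antibody binding compounds printed on slides; score combines fluorescence near 667 nm and signal to noise of each spot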
# [11] = tested on: Plasmodium falciparum Sir2 (PF13_0152, Sir2A); experiment: pfSir2 binders on small-molecule microarrays, primary screen, biochemical, small-molecule microarray, 635 nm fluorescence (AID 1098); conditions: small-molecule microarray binding, fluorescence 635 nm; higher = more signal;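 note: score merges spot fluorescence intensity with its signal-to-noise ratio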
# [12] = small-molecule microarray binders of probe aDKK1, primary screen, biochemical, biotinylated probe, 635/667 nm fluorescence (AID 1099); conditions: higher = more signal;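 note: score merges 667nm spot fluorescence with signal to noise across triplicate slides; reference of the scale not given here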
# [13] = small-molecule microarray binders of probe aCHRDL2, primary screen, biochemical, biotinylated probe, 635/667 nm fluorescence (AID 1100); conditions: higher = more signal
# [14] = splicing luciferase reporter signal modulators, primary screen, spliceosome inhibition project, cell-based, HEK293, splice +/- reporter (AID 1101); conditions: luminescence, 24 h, higher = more signal, called active from +8 up or from −8 down;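 note: HEK293 cells carrying a splicing-competent luciferase reporter gene; test concentration not given here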
# [15] = target: Fibroblast growth factor 10 (Homo sapiens) (UniProt O15520); experiment: FGF10 binders on small-molecule microarrays, primary screen, biochemical, small-molecule microarray, 635 nm fluorescence (AID 1102); conditions: FGF10 binding, fluorescence 635 nm, higher = more signal
# [16] = tested on: glycogen synthase kinase-3 (GSK3A per assay name; protocol says GSK3B); experiment: GSK3 binders on small-molecule microarrays, primary screen, biochemical, small-molecule microarray, 635 nm fluorescence, GSK3A (AID 1103); conditions: small-molecule microarray binding, fluorescence 635 nm; higher = more signal; note: the record names both GSK3A and GSK3B
# [17] = target: Epidermal growth factor receptor (Homo sapiens) (UniProt P00533); experiment: EGFR binders on small-molecule microarrays, primary screen, biochemical, small-molecule microarray, 635 nm fluorescence (AID 1104); conditions: EGFR binding, higher = more signal;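 note: score merges 667 nm emission intensity with spot signal to noise over triplicate slides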
# [18] = target: Follistatin-related protein 3 (Homo sapiens) (UniProt O95633); experiment: FSTL3 binders on small-molecule microarrays, primary screen, biochemical, small-molecule microarray, 635 nm fluorescence (AID 1105); conditions: FSTL3 binding, higher = more signal;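 note: score merges emission near 667 nm and signal to noise per printed spot across three slides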
# [19] = target: Dickkopf-related protein 1 (Homo sapiens) (UniProt O94907); experiment: DKK1 binders on small-molecule microarrays, primary screen, biochemical, small-molecule microarray, 635 nm fluorescence scan (AID 1106); conditions: DKK1 binding, higher = more signal;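 note: score merges emission near 667 nm with signal to noise over three replicate slides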
# [20] = tested on: Inhibin beta A chain (activin A); experiment: INHBA (activin A) binders on microarrays, primary screen, biochemical, small-molecule microarray, 635 nm fluorescence scan (AID 1107); conditions: small-molecule microarray binding, higher = more signal;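 note: mouse activin A protein probed at 4.33 µg/mL on printed slides; score merges bound-protein fluorescence near 667 nm with spot signal-to-noise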
# Sequence of Epidermal growth factor receptor (Homo sapiens) (P00533 whole entry, looked up): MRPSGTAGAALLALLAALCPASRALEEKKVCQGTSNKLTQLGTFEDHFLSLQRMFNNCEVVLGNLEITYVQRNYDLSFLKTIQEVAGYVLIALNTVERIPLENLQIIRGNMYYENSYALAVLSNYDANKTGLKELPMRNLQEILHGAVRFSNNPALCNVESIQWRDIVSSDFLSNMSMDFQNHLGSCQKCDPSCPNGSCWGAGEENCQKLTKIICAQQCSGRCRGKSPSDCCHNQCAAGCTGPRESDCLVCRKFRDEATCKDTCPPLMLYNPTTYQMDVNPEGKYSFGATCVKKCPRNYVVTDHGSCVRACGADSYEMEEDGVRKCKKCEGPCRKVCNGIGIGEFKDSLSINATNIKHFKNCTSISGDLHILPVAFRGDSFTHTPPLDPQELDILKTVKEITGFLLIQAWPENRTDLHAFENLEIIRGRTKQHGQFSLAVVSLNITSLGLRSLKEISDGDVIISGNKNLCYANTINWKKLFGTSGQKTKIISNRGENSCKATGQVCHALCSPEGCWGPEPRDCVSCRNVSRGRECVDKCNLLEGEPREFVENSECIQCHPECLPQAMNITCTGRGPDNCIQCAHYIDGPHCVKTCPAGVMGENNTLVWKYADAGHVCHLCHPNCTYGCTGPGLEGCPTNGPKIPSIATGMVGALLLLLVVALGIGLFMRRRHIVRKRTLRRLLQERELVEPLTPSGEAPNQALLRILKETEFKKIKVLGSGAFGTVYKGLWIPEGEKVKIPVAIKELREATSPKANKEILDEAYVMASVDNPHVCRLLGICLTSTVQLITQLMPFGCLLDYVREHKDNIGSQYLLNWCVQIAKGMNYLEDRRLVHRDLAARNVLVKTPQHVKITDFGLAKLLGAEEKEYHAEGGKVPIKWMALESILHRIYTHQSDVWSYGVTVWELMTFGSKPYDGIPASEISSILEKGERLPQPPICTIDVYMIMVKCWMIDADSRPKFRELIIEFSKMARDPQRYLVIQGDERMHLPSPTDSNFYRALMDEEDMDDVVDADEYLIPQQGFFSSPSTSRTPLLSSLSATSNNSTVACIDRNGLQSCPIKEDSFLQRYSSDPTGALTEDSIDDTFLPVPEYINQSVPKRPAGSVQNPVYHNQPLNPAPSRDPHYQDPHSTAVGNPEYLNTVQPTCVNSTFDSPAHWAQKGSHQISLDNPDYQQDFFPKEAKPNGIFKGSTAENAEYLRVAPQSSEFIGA
# Sequence of Neurogenic locus notch homolog protein 3 (Homo sapiens) (Q9UM47 whole entry, looked up): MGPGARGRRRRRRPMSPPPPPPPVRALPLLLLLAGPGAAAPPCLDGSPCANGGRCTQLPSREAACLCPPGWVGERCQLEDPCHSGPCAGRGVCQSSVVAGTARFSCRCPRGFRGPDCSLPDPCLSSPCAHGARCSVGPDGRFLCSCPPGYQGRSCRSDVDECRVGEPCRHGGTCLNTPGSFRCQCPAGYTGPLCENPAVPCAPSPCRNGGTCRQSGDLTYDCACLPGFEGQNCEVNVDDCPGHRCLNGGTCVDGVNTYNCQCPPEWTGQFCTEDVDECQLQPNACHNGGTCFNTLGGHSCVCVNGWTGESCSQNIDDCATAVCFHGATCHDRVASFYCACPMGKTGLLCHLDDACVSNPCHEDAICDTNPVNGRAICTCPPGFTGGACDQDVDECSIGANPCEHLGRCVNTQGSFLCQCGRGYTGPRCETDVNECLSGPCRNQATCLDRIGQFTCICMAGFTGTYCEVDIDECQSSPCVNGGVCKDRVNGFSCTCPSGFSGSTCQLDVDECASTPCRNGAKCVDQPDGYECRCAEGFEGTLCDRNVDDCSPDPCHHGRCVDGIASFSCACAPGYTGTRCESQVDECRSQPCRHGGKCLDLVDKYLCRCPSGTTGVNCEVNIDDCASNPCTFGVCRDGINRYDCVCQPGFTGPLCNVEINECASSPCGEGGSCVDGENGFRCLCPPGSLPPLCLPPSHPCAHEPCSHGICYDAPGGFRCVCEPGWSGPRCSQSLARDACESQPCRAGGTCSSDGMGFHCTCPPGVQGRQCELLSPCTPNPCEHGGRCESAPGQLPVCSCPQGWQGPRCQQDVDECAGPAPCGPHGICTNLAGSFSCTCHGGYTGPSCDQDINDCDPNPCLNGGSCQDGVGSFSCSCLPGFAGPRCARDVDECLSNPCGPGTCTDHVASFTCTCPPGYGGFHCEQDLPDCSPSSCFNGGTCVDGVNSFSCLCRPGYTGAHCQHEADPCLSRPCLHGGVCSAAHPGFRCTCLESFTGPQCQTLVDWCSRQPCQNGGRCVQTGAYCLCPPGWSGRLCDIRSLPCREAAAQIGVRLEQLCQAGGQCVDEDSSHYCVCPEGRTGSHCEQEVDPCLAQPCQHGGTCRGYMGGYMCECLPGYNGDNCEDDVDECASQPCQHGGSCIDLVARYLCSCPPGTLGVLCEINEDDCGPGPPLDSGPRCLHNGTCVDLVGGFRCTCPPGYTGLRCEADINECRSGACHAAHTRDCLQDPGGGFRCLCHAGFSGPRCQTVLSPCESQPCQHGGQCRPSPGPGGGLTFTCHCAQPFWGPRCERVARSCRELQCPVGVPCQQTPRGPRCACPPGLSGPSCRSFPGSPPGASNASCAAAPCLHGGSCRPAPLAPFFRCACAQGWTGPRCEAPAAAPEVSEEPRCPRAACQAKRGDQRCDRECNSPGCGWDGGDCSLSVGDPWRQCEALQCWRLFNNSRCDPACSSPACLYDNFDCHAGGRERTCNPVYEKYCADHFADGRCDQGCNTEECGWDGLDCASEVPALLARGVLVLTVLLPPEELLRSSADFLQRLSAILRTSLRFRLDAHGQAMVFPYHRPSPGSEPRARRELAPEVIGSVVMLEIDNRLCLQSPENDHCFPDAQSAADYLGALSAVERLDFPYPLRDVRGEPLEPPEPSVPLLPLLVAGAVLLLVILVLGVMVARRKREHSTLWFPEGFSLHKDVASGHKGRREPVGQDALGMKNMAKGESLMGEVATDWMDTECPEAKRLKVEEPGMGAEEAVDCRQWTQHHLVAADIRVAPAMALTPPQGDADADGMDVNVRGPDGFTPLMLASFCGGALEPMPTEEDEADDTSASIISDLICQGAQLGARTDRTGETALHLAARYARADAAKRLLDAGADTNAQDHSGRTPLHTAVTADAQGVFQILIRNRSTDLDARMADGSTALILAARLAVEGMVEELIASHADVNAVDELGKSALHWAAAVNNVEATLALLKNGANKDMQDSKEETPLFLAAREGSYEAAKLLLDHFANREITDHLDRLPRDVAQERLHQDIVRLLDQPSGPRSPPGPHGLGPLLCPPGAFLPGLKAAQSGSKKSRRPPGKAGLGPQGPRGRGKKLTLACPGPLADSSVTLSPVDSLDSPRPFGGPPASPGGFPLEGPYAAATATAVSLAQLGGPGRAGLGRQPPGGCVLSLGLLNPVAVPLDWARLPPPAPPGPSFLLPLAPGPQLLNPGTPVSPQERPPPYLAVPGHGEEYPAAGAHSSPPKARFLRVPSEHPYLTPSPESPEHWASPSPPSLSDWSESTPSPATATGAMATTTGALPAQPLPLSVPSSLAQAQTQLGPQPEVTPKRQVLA
# Sequence of Torsin-1A-interacting protein 2 (Homo sapiens) (Q8NFQ8 whole entry, looked up): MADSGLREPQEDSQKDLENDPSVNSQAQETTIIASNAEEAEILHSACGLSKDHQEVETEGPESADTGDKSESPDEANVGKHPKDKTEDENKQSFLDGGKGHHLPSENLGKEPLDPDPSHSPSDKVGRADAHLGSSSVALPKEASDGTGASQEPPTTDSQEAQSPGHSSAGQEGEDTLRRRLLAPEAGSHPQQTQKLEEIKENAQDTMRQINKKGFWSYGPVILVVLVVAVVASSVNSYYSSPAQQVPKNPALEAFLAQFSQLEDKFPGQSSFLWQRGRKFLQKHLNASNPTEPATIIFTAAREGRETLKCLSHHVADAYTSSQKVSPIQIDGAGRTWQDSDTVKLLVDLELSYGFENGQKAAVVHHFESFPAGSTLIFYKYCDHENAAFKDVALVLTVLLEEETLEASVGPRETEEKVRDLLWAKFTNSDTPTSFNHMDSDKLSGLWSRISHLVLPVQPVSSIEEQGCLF
# Sequence of Fibroblast growth factor 10 (Homo sapiens) (O15520 whole entry, looked up): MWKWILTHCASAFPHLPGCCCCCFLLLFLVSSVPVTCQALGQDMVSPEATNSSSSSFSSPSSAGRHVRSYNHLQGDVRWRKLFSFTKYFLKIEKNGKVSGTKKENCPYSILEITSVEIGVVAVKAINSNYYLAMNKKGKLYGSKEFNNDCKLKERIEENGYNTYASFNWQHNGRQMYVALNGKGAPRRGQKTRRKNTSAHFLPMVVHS
# Sequence of Follistatin-related protein 3 (Homo sapiens) (O95633 whole entry, looked up): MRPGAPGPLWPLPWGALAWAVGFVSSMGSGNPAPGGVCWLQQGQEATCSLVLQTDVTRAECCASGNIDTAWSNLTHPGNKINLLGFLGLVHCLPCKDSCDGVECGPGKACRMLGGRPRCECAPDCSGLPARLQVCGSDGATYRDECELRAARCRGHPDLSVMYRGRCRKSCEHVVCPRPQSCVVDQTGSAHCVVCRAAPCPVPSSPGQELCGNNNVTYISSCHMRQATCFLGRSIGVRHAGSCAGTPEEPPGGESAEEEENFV
# Sequence of Dickkopf-related protein 1 (Homo sapiens) (O94907 whole entry, looked up): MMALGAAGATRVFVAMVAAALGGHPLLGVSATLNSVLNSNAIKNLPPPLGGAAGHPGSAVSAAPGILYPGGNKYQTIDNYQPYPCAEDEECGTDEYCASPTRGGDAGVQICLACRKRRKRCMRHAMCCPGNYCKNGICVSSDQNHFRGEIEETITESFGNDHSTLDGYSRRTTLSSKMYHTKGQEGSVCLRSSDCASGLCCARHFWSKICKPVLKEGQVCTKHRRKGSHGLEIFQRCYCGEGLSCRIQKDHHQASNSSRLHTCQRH
SMILES,composite z-score [1],z-score [2],z-score [3],z-score [4],composite z-score [5],z-score [6],composite z-score [7],composite z-score [8],composite z-score [9],composite z-score [10],composite z-score [11],composite z-score [12],composite z-score [13],z-score [14],composite z-score [15],composite z-score [16],composite z-score [17],composite z-score [18],composite z-score [19],composite z-score [20]
CC(CO)N1C(=O)[C@@H]2C3C(=O)OCCC=C[C@H]3OC23C=CCN(C(C)(C)C)C(=O)[C@@H]13 (stereo not given in full),-0.577 and 0.254,0.581 (inactive) and -1.45 (inactive),0.605 (inactive) and -0.779 (inactive),0.819 (inactive) and -0.544 (inactive),-0.326 and 2.17,-0.586 (inactive) and -0.513 (inactive),-0.176 and 0.0028,-0.808 and 0.16,-0.431 and 0.289,-0.295 and -0.117,-0.117 and -0.15,-0.216 and 0.073,0.254 and 0.178,0.612 (inactive) and -0.541 (inactive),-0.941 and 0.229,-0.875 and 0.449,-0.839 and -0.726,-0.464 and 0.008,-0.476 and -0.008,0.298 and 1.11
COC(=O)[C@H](C)NC(=O)CCC1CC(OC(=O)NCCc2ccc(F)cc2)CC2(CCCC(COC(=O)NCCCN3CCCC3=O)O2)O1 (stereo not given in full),1.55,-0.432 (inactive),0.899 (inactive),0.849 (inactive),1.64,-0.681 (inactive),-0.168,0.727,1.03,-0.0505,1.07,-0.0361,0.778,-0.247 (inactive),1.14,1.28,0.597,1.36,1.44,-0.0362
C=CCN(CCCCC)C(=O)C(c1cccs1)N(C(=O)/C=C\C(=O)O)c1c(Cl)cccc1CO (stereo not given),-0.399 and -0.874,0.0767 (inactive) and -0.389 (inactive),-0.186 (inactive) and -0.149 (inactive),-0.288 (inactive) and -0.446 (inactive),2.54 and 0.687,-0.422 (inactive) and -0.448 (inactive),0.0503 and -0.151,-2.9 and -1.86,-0.864 and -1.23,-0.348 and -0.216,1.04 and 0.231,-0.0127 and -0.47,1.15 and 0.975,0.105 (inactive) and 1.15 (inactive),-0.85 and -2.15,-0.612 and -1.36,-2.28 and -1.78,-2.13 and -1.29,-3.02 and -1.77,-2.25 and -3.37
C[N+](C)(C)CCCCCCNC(=O)[C@H]1C[C@H]2C(=O)N[C@@H](CCCC[N+](C)(C)C)C(=O)N2[C@H]1c1cccc(OCCO)c1,1.46 and 0.0165,-2.56 (inactive) and 0.455 (inactive),-1.18 (inactive) and -0.331 (inactive),0.162 (inactive) and 1.01 (inactive),2.99 and 0.566,0.598 (inactive) and -0.404 (inactive),-0.0589 and 0.582,1.94 and 0.904,1.01 and -0.0712,-0.0703 and 0.127,1.73 and 1.42,-0.0501 and 1.08,-0.148 and 0.62,-0.159 (inactive) and 0.257 (inactive),1.2 and 0.913,0.898 and 0.613,0.111 and 0.558,1.44 and 0.262,1.34 and 1.55,0.589 and 1.36
C=CCN(CCCC)C(=O)C1N(c2c(Cl)cccc2CO)C(=O)C2C(C(=O)O)C3C=CC21O3 (stereo not given),-0.502 and 0.174,0.381 (inactive) and 0.588 (inactive),-0.162 (inactive) and -0.186 (inactive),0.258 (inactive) and -0.535 (inactive),-1.27 and 3.03,0.455 (inactive) and 3.02 (inactive),-0.0948 and -0.113,-2.38 and -0.509,-1.73 and -0.0461,-0.308 and -0.0286,0.934 and -0.194,0.0215 and -0.0881,1.08 and 0.748,-0.786 (inactive) and -0.929 (inactive),-0.613 and -1.38,-2.1 and -0.938,-1.71 and -1.18,-2.37 and -1.28,-2.46 and -2.71,-1.41 and -0.0137
Cc1ccc(S(=O)(=O)N[C@@H]2COC(=O)CC=C[C@@H](C)[C@@H]3C=C[C@H](O)[C@@H](COC(=O)CC=C[C@H]2C)O3)cc1,0.438 and 0.385,-0.147 (inactive) and -0.184 (inactive),-0.349 (inactive) and -0.549 (inactive),-0.564 (inactive) and -0.784 (inactive),-0.0372 and -0.0592,0.651 (inactive) and -0.667 (inactive),-0.185 and -0.162,0.902 and 0.305,-0.0571 and 0.584,-0.072 and -0.112,0.527 and 0.241,-0.553 and -0.331,-1.15 and -0.466,-0.371 (inactive) and -1.35 (inactive),0.606 and 0.174,0.126 and 0.233,0.884 and 0.383,1.08 and 0.451,1.13 and 0.389,1.03 and -0.134
C=CC[C@H](O)c1ccc(OCCO)cc1,-0.145 and -1.37,-0.192 (inactive) and -0.831 (inactive),-0.228 (inactive) and -0.917 (inactive),-0.389 (inactive) and -1.19 (inactive),-0.435 and -2.14,-0.646 (inactive) and -0.812 (inactive),-0.0653 and -0.181,-0.292 and 0.249,-0.847 and -0.324,-0.162 and -0.191,0.142 and -0.925,0.203 and -0.308,0.777 and 0.484,0.296 (inactive) and 2.7 (inactive),-0.603 and -0.328,-0.92 and -2.17,-0.883 and -0.455,-0.382 and -0.0904,-1.06 and -0.251,0.149 and 0.677
COC(=O)C1=C(C)N(Cc2ccccc2)C2=C3C(=O)N(C)C(=O)[C@@H]3[C@@](O)(C(=O)OC)C(=O)N2[C@@H]1c1ccccc1,0.471 and 0.0202,0.0264 (inactive) and -1.64 (inactive),-0.774 (inactive) and -1.87 (inactive),-0.807 (inactive) and -0.913 (inactive),0.0055 and 0.222,0.858 (inactive) and -0.0481 (inactive),0.0494 and -0.184,0.34 and 0.538,0.182 and 0.361,-0.138 and 0.131,-0.0387 and 0.0245,0.0287 and -0.103,-0.282 and -0.486,-0.18 (inactive) and -0.675 (inactive),0.786 and 0.387,0.0745 and 0.608,0.533 and 0.834,0.285 and 0.502,0.103 and 0.211,0.476 and 0.292
